# Most compounds without a hit are left out; they make up all but 4% or so of the library.
# Cl transport mod – modulates chloride dependent transport by human KCC2; KCC2 cells, thallium flux FluoZin-2 fluorescence; 190,000 tested, 2.2% active; B-score of Tl+ flux slope (higher = more flux/activation; lower = inhibition) at 10 µM;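 active means thallium flux slope and its plate-corrected score both differing from the plate sample mean at a set confidence after two filtering rounds, in either direction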;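 further: slope of fluorescence scaled to starting intensity during 10 to 20 s after thallium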
# Measles CPE – protection of cells from measles virus; Measles virus-infected cells, CPE protection, absorbance; protection (pct of control), % at 4 µM; 140,000 tested, 1.5% active; in the data active means protection mostly above about 24%, no sharp cut-off; inactive means mostly below about 26%
# Arbovirus inh – blocks arbovirus infection; arbovirus infection cell-based antiviral screen; inhibition, % at 10 µM; 200,000 tested, 0.37% active; AID 1251; in the data active means inhibition above about 30%
# ROMK mod – human ROMK K+ channel modulation, primary screen; P48048; Tet-inducible ROMK, thallium flux fluorescence; actives lie on both sides; B-score at 10 µM; 130,000 tested, 2% active;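 active means signal ratio slope over the read window, or its plate-corrected B-score, at least 3 SD from the plate mean, either direction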;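 further: B-score of the F/F0 ratio slope over 7 to 12 s after thallium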
# HSV replic up – HSV replication enhancement; HSV replication augmentation in cells, fold increase; maximum fold increase; 220,000 tested, 0.005% active; in the data active means maximum fold increase above about 1.5; inconclusive means no clear call, values can overlap the other calls; tested in PC3 cells
# Numbers without * were called inactive; i = inactive; ? = inconclusive; · = no result given.
SMILES,Cl transport mod,Measles CPE,Arbovirus inh,ROMK mod,HSV replic up
O=C(NC1CCCCC1)Sc1ccc(Cl)cc1,·,7.4,-17.2,-4.71*,i
O=C(C1CCC1)N1CCN(Cc2ccccc2)CC1,0.036,17.8,2.2,·,i
CCOC(=O)C1=C(C)N(CCCC(=O)O)C(=O)NC1c1ccccc1OC(=O)c1cccs1 (centres undefined),·,·,·,·,i
O=C(CC1C(=O)NCCN1Cc1c(F)cccc1Cl)NCCCn1cccn1 (centres undefined),0.506,·,·,·,i
CCc1nc(NC(C)(C)C)c2cnn(-c3ccccc3)c2n1,1.09,·,·,·,i
CCn1c(SC)nc2c(c1=O)SC(C)C2 (centres undefined),-0.00837,45.7*,0.5,·,i
CCN(CC)C1=N/C(=C\c2ccc(OC)cc2)C(=O)N1c1ccccc1,-1.28,68.9*,-3.4,-0.506,i
O=[N+]([O-])c1ccc(-c2cn(-c3ccc(Cl)cc3)c(=S)[nH]2)cc1,3.66*,14.8,-5.3,·,i
O=C(Nc1cccc(Cl)c1)NC1CC2CCC(C1)N2Cc1cccs1 (centres undefined),-0.424,·,-9.2,-0.108,i
Cc1ccccc1C(=O)NNC(=S)NC(=O)COc1ccccc1,19.5*,3.7,-24.9,1.82,i
Cc1cc(Br)ccc1OCC(=O)NNC(=O)Cc1ccccc1,-0.0897,20.7,0.4,-0.197,i
COc1ccc(-c2cc(-c3ccccc3)nc(=O)[nH]2)cc1,·,·,·,·,i
COc1ccc(C(=O)CSc2nnc(CCc3ccccc3)n2-c2ccccc2)cc1,-1.45,24.5*,-2.4,·,i
COc1ccc(-c2[nH]c3ccccc3c2SCCNC(=O)c2ccccc2)cc1,-0.134,32.4*,1.7,-2.01,·
CC1(C)CC2CC(C)(CN2C(=S)Nc2ccccc2F)C1 (centres undefined),-0.165,·,5.6,-0.536,i
C/C(=N\NC(=O)c1ccccc1C)c1ccc(NC(=O)c2cccs2)cc1,-0.139,2.0,81.6*,1.98,·
Cc1ccc(N2CC(C(=O)Oc3cccc(N4C(=O)CCC4=O)c3)CC2=O)cc1 (centres undefined),7.07*,23.5,3.6,·,i
CC(C)Cc1csc(NC(=O)c2ccc(F)cc2)c1C(=O)O,0.24,9.2,48.3*,·,i
Clc1cccc(-c2cc3nc4c(c(NCc5ccco5)n3n2)CCCC4)c1,0.447,5.1,33.7*,-0.475,i
COc1ccccc1C1CC(c2c(-c3ccccc3)c3cc(Cl)ccc3[nH]c2=O)=NN1S(C)(=O)=O (centres undefined),0.279,2.3,-23.6,·,i
O=C(CCl)NC1(C(F)(F)F)C(=O)Nc2c1c(=O)[nH]c(=O)n2-c1ccccc1 (centres undefined),0.522,·,·,·,i
CCC(C)NC(=O)COC(=O)c1oc2ccccc2c1CSc1ccc(Cl)cc1 (centres undefined),-0.417,8.3,17.1,-0.00524,i
N#Cc1cnn2ccn(C3OC(CO)C(O)C3O)c12 (centres undefined),1.02,·,·,·,i
Cc1ccc(N(Cc2ccc(C(=O)NN=C3CCN(C)CC3)cc2)S(C)(=O)=O)cc1C,-0.0177,13.0,1.3,0.981,i
COc1ccc(CCN(CC(=O)NC(C)(C)C)C(=O)Cn2nnc(-c3ccc(C)o3)n2)cc1OC,-0.0271,·,4.4,0.245,i
SMILES,Cl transport mod,Measles CPE,Arbovirus inh,ROMK mod,HSV replic up
O=C(NC1CCCCC1)C(c1ccc(O)c(O)c1)N(C(=O)Cn1nnc2ccccc21)c1cccc(O)c1 (centres undefined),1.34,·,-4.7,0.613,i
CC(C)NC(=O)C1CCN(C2CCN(Cc3ccc4cccc(F)c4n3)CC2)CC1,0.656,·,9.8,-0.178,i
COc1cc(C2C(C#N)=C(C)NC3=C2C(=O)c2ccccc23)cc(OC)c1OC (centres undefined),·,3.9,-2.1,3.22*,i
O=C(c1ccc(CSc2nc3ccncc3[nH]2)cc1)N1CCN(c2cccc(Cl)c2)CC1,-1.93,11.2,-5.8,-3.52*,i
CCCCNC(=O)OC(C)CNC(=O)Oc1cccc(C)c1 (centres undefined),0.299,42.6*,16.1,-0.614,i
Cc1ccc(/C=N/n2c(COc3ccccc3)n[nH]c2=S)s1,15.8*,4.6,3.5,·,i
Cc1cc(C(=O)CSc2nc3ccccc3[nH]2)c(C)n1CC1CCCO1 (centres undefined),-0.445,39.0*,12.0,·,i
CCCCCCCCCCCCN1[C@@H](CC(=O)O)c2cc(F)ccc2S1(=O)=O,·,·,·,·,i
O=C(c1ccc(S(=O)(=O)Cc2ccccc2F)c([N+](=O)[O-])c1)N1CCCCCC1,-0.131,·,-5.6,-0.762,i
COc1ccc(/C=C2\C(=O)NC(=S)N2C(=O)c2ccc(F)cc2)cc1,3.41*,5.2,-0.5,·,?
COc1ccccc1-n1c(SCC(=O)NC2CCCCC2)nc2c(c1=O)SCC2,·,54.4*,3.9,·,i
O=C(N/N=C\c1ccc(Cl)s1)c1cccs1,19*,4.7,-6.2,-1.16,i
CC(=O)NCCn1c(SCC(=O)NCC2CCCO2)nc2ccccc2c1=O (centres undefined),-0.707,51.8*,1.8,·,i
Cn1c2ccccc2c(=O)c2c(=O)n(Cc3ccco3)c(-c3ccc(C(C)(C)C)cc3)nc21,-0.343,·,·,0.185,i
O=C(O)c1cc([N+](=O)[O-])ccc1NCCc1ccccc1,-2.51,·,·,·,i
COC(=O)c1ccccc1NC(=O)CN1CCC(NC(=O)c2ccccc2C)CC1,-0.137,6.2,83.5*,·,i
Fc1ccccc1N1CCN(c2ncnc3[nH]ncc23)CC1,0.0024,2.6,43.0*,·,·
CCCc1ccc2c(N)c(C#N)sc2n1,·,·,13.6,1.03,i
O=C(NC1CCN(Cc2ccccc2)CC1)c1cccc(S(=O)(=O)Nc2cc(C(F)(F)F)ccc2Cl)c1,-0.336,11.5,32.8*,-1.51,·
COc1cc2c3nnc(-c4ccc(F)cc4)c-3cn(Cc3ccccc3F)c2cc1OC,i,·,-5.1,-3.95*,?
COc1ccc(-c2nnc(SCC(=O)c3ccc(C)o3)o2)cc1,0.526,12.1,-2.3,·,i
CCCOc1ccc(C(=O)NNC(=S)NC(C)=O)cc1,3.58,5.1,-23.6,·,i
COc1cc(S(=O)(=O)N2CCCCC2)ccc1NC(C)=O,1.01,51.7*,2.9,0.859,i
COC(=O)c1cc(Br)c(=O)n(Cc2ccco2)c1,-1.45,37.1*,1.0,0.174,i
CCc1ccc(C(=O)NC(CC(C)C)C(=O)O)cc1 (centres undefined),4.68*,19.5,11.9,-0.398,i
Cc1c(NC(=O)c2noc3c2CCc2ccccc2-3)c(=O)n(-c2ccccc2)n1C,-3.35*,·,-0.9,·,i
Cc1csc(NC(C)c2nc3cc(Cl)c(N4CCCCC4)cc3n2CCOCCO)n1 (centres undefined),·,·,·,·,i
Cn1c(=O)c2c(SCCN3CCOCC3)nc(C3CCCC3)nc2n(C)c1=O,-0.477,·,-1.8,0.164,i
COc1ccc(-c2cc(-c3ccc(OC)c(OC)c3)n[nH]2)c(O)c1,0.0314,12.6,31.8*,0.0585,i
C/C(N)=C(/C#N)C(=O)CSc1nc2cc(Cl)ccc2c(=O)n1-c1ccc(C)cc1,8.69*,17.4,8.9,·,i

# Bioassay records (PubChem)
